Measured values: PubChem BioAssay AID1159580 (chemical genetic matrix, 2015)
The campaign covered roughly 5,500 compounds. About 2,000 (36%) were called active. Not shown: some 18% with an inconclusive outcome. No stated cut-off is given here; in the data, active means normalized growth mostly below about 0.91 (no sharp cut-off); inconclusive means no clear call, values can overlap the other calls; inactive means mostly above about 0.92. The list shows a part of the results.

Test: chemical genetic growth profiling, strain panel (AID 1159580);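 further: tested at 20 µM; growth read once vehicle control cultures reached saturation at 30 °C; 1 = growth at the plate median or of vehicle wells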
Conditions: S. cerevisiae deletion strains, growth OD

Measured: normalized growth

C[C@@H]1CC2C3CCC4=CC(=O)C=C[C@]4(C)[C@@]3(F)[C@@H](O)C[C@]2(C)[C@@]1(O)C(=O)CO (stereo partly drawn)
inactive: locus YAL021C, strain ccr4, stronger effect = lower value 0.96 | locus YAL026C, strain drs2, stronger effect = lower value 0.988 | locus YAL030W, strain snc1, stronger effect = lower value 0.969 | locus YBL061C, strain skt5, stronger effect = lower value 0.976 | locus YBR009C, strain hhf1, stronger effect = lower value 0.989 | locus YBR023C, strain chs3, stronger effect = lower value 0.999 | locus YBR171W, strain sec66, stronger effect = lower value 0.947 | locus YBR231C, strain swc5, stronger effect = lower value 0.978 | locus YBR279W, strain paf1, stronger effect = lower value 1 | locus YCL011C, strain gbp2, stronger effect = lower value 0.988 | locus YCL016C, strain dcc1, stronger effect = lower value 1.03 | locus YCL069W, strain vba3, stronger effect = lower value 0.975 | locus YCR088W, strain abp1, stronger effect = lower value 0.978 | locus YDL005C, strain med2, stronger effect = lower value 0.966 | locus YDL040C, strain nat1, stronger effect = lower value 0.964 | locus YDR001C, strain nth1, stronger effect = lower value 0.966 | locus YDR069C, strain doa4, stronger effect = lower value 0.96 | locus YDR137W, strain rgp1, stronger effect = lower value 1.02 | locus YDR159W, strain sac3, stronger effect = lower value 0.968 | locus YDR195W, strain ref2 0.948 | locus YDR297W, strain sur2, stronger effect = lower value 0.988 | locus YDR334W, strain swr1, stronger effect = lower value 0.957 | locus YDR335W, strain msn5, stronger effect = lower value 0.976 | locus YDR392W, strain spt3, stronger effect = lower value 1.06 | locus YEL003W, strain gim4, stronger effect = lower value 0.973 | locus YEL037C, strain rad23, stronger effect = lower value 0.974 | locus YEL061C, strain CIN8 (second series), stronger effect = lower value 0.976 | locus YER015W, strain faa2, stronger effect = lower value 0.995 | locus YER016W, strain bim1, stronger effect = lower value 1.03 | locus YER111C, strain swi4, stronger effect = lower value 0.971 | locus YER155C, strain BEM2 (second series), stronger effect = lower value 0.958 | locus YFR010W, strain ubp6, stronger effect = lower value 0.958 | locus YGL167C, strain pmr1, stronger effect = lower value 0.957 | locus YGL173C, strain kem1, stronger effect = lower value 0.964 | locus YGL227W, strain vid30, stronger effect = lower value 0.987 | locus YGL240W, strain doc1, stronger effect = lower value 0.966 | locus YGL253W, strain hxk2, stronger effect = lower value 1 | locus YHR013C, strain ard1, stronger effect = lower value 0.995 | locus YHR027C, strain rpn1, stronger effect = lower value 0.993 | locus YHR030C, strain SLT2, stronger effect = lower value 1.02 | locus YHR079C, strain IRE1, stronger effect = lower value 1.01 | locus YHR142W, strain chs7, stronger effect = lower value 0.948 | locus YJL092W, strain hpr5, stronger effect = lower value 0.964 | locus YJL095W, strain BCK1 (second series), stronger effect = lower value 0.967 | locus YJL095W, strain BCK1, stronger effect = lower value 1.02 | locus YJL115W, strain asf1, stronger effect = lower value 0.976 | locus YJL129C, strain trk1, stronger effect = lower value 0.976 | locus YJL154C, strain vps35, stronger effect = lower value 0.951 | locus YJL164C, strain tpk1, stronger effect = lower value 1.01 | locus YJL166W, strain qcr8, stronger effect = lower value 0.916 | locus YJR066W, strain TOR1, stronger effect = lower value 0.997 | locus YKL160W, strain elf1, stronger effect = lower value 0.989 | locus YKR026C, strain gcn3, stronger effect = lower value 0.98 | locus YKR091W, strain srl3, stronger effect = lower value 0.961 | locus YLL001W, strain dnm1, stronger effect = lower value 0.911 | locus YLL026W, stronger effect = lower value 0.985 | locus YLL041C, strain sdh2, stronger effect = lower value 0.972 | locus YLR027C, strain aat2, stronger effect = lower value 0.976 | locus YLR113W, strain HOG1, stronger effect = lower value 1.03 | locus YLR221C, strain rsa3, stronger effect = lower value 1.02 | locus YLR258W, strain gsy2, stronger effect = lower value 0.987 | locus YLR262C, strain YPT6 (second series), stronger effect = lower value 0.943 | locus YLR320W, strain mms22, stronger effect = lower value 1 | locus YLR342W, strain FKS1, stronger effect = lower value 0.951 | locus YLR357W, strain rsc2, stronger effect = lower value 0.966 | locus YLR370C, strain arc18, stronger effect = lower value 0.996 | locus YLR384C, strain iki3, stronger effect = lower value 0.982 | locus YML120C, strain ndi1, stronger effect = lower value 0.969 | locus YMR058W, strain fet3, stronger effect = lower value 0.981 | locus YMR125W, strain sto1, stronger effect = lower value 0.951 | locus YMR129W, stronger effect = lower value 0.993 | locus YMR205C, strain PFK2, stronger effect = lower value 0.969 | locus YMR231W, strain pep5, stronger effect = lower value 0.96 | locus YNL071W, strain lat1, stronger effect = lower value 0.971 | locus YNL183C, strain NPR1, stronger effect = lower value 0.965 | locus YNL209W, strain ssb2, stronger effect = lower value 0.997 | locus YNL248C, strain rpa49, stronger effect = lower value 1.01 | locus YNL322C, strain KRE1 (second series), stronger effect = lower value 0.962 | locus YNR049C, strain mso1, stronger effect = lower value 0.984 | locus YOR001W, strain rrp6, stronger effect = lower value 0.976 | locus YOR070C, strain gyp1, stronger effect = lower value 0.997 | locus YOR080W, strain dia2, stronger effect = lower value 0.948 | locus YOR083W, strain WHI5, stronger effect = lower value 0.968 | locus YOR106W, strain vam3, stronger effect = lower value 0.933 | locus YOR231W, strain MKK1, stronger effect = lower value 1.01 | locus YOR265W, strain rbl2, stronger effect = lower value 0.986 | locus YOR270C, strain vph1, stronger effect = lower value 0.955 | locus YOR290C, strain snf2, stronger effect = lower value 1.02 | locus YPL051W, strain arl3, stronger effect = lower value 1.01 | locus YPL078C, strain atp4, stronger effect = lower value 0.928 | locus YPL106C, strain sse1, stronger effect = lower value 0.981 | locus YPL240C, strain hsp82, stronger effect = lower value 0.98 | locus YPL256C, strain CLN2, stronger effect = lower value 1.01
